Values joined by “and” are separate entries in the source; they are usually repeats but may differ in a detail not shown here. Equal values may be shown once. Records with an inconclusive call do not appear. Active and inactive are the calls of the source. The call rests on the fitted dose curve; in most records, active means well fitted curve in the direction sought with a large enough effect; inconclusive means small, poorly fitted or top-dose-only effect, or another doubt; inactive means no such curve, though single readings can be large; an effect the other way counts as inactive or inconclusive.
Columns and labels:
[1] = target: N-terminal Xaa-Pro-Lys N-methyltransferase 1 (Homo sapiens) (UniProt Q9BV86); test: qHTS Assay for Inhibitors of N-terminal methyltransferase 1 (NTMT1): LOPAC validation of the NTMT1 SAHH-coupled ThioGlo3 Assay (AID 1347143);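 further: SAH from peptide methylation measured as thiol fluorescence via SAHH coupling and ThioGlo3; nearly all actives have a fitted effect of over 70% in size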; further: potency means the concentration at half of the fitted maximal effect
Sequence of N-terminal Xaa-Pro-Lys N-methyltransferase 1 (Homo sapiens) (Q9BV86 whole entry, looked up): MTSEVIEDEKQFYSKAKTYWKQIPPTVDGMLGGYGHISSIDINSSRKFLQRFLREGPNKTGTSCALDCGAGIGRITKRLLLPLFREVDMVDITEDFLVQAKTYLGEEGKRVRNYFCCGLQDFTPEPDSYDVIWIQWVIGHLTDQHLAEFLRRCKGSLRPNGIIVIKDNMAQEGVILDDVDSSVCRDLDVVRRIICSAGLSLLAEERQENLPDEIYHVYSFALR
How it was run: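 Recombinant human NTMT1 (125nM) was pre-incubated 1 min at room temperature with compounds over a concentration range, then a mix of 100uM SAM, 10uM SAHH and 15uM ThioGlo3 (concentrations in added reagent) was added. ThioGlo3 fluorescence (ex 340/em 450nm) after 30 min was normalized to the initial reading.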

[2] = test system: Zika virus NS2B-NS3 protease (unlinked); test: Optimization of GU AMC qHTS for Zika virus inhibitors: Unlinked NS2B-NS3 protease assay (AID 1347151); further: nearly all actives have a fitted effect of over 80% in size; further: potency means the concentration at half of the fitted maximal effect
How it was run: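 Noncovalent complex of NS2B hydrophilic domain and NS3 protease domain, 25 nM final, in 10 mM Tris-HCl pH 8.0, 0.01% Tween 20. AMC fluorescence change over 15 min at room temperature was fitted to a 4-parameter Hill equation.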

[3] = qHTS of pediatric cancer cell lines to identify multiple opportunities for drug repurposing: Confirmatory screen for DAOY cells (AID 1347114); further: nearly all actives have a fitted effect of over 65% in size; further: potency means the concentration at half of the fitted maximal effect
How it was run: (§1)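 Viability measured as metabolically active cells via CellTiter-Glo luminescence following 48 hours of compound exposure, 11-point dilutions in confirmatory testing. 500-1,000 cells/well plated 5 hours before dosing; controls were DMSO and 2.3 µM bortezomib.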

[4] = qHTS of pediatric cancer cell lines to identify multiple opportunities for drug repurposing: Confirmatory screen for NB-EBc1 cells (AID 1347115);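 further: cells exposed to compound for 48 h before the viability read; nearly all actives have a fitted effect of over 45% in size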; further: potency means the concentration at half of the fitted maximal effect
How it was run: (§2)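 Viability after 48 h compound treatment at 37C, 500-1,000 cells/well, read as ATP luminescence with CellTiter-Glo. Primary screens used 11-point (MIPE, 0.78 nM-46 µM) or 8-point (NPC, 0.59 nM-46 µM) final concentrations; follow-up screens used 11-point dilutions.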

[5] = qHTS of pediatric cancer cell lines to identify multiple opportunities for drug repurposing: Confirmatory screen for Rh41 cells (AID 1347123);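 further: 48 h compound exposure; nearly all actives have a fitted effect of over 60% in size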; further: potency means the concentration at half of the fitted maximal effect
How it was run: as §2

[6] = qHTS of pediatric cancer cell lines to identify multiple opportunities for drug repurposing: Confirmatory screen for Rh18 cells (AID 1347125); further: nearly all actives have a fitted effect of over 55% in size; further: potency means the concentration at half of the fitted maximal effect
How it was run: as §2

[7] = qHTS of pediatric cancer cell lines to identify multiple opportunities for drug repurposing: Confirmatory screen for SK-N-SH cells (AID 1347129);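 further: cells exposed to compound for 48 h before viability read; nearly all actives have a fitted effect of over 60% in size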; further: potency means the concentration at half of the fitted maximal effect
How it was run: as §2

[8] = test system: Zika virus NS2B-NS3 protease; test: Primary screen GU AMC qHTS for Zika virus inhibitors (AID 1347154); further: nearly all actives have a fitted effect of over 70% in size
How it was run: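 Unlinked Zika NS2B hydrophilic domain–NS3 protease complex at 25 nM in 10 mM Tris-HCl pH 8.0, 0.01% Tween 20, with an AMC peptide substrate. Fluorescence change (340/450 nm) over 15 min at room temperature, normalized to controls, fitted to 4-parameter Hill.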

[9] = qHTS of pediatric cancer cell lines to identify multiple opportunities for drug repurposing: Confirmatory screen for SJ-GBM2 cells (AID 1347116); further: nearly all actives have a fitted effect of over 60% in size; further: potency means the concentration at half of the fitted maximal effect
How it was run: as §1

[10] = qHTS of pediatric cancer cell lines to identify multiple opportunities for drug repurposing: Confirmatory screen for MG 63 (6-TG R) cells (AID 1347119); further: nearly all actives have a fitted effect of over 55% in size; further: potency means the concentration at half of the fitted maximal effect
How it was run: as §2

[11] = qHTS of pediatric cancer cell lines to identify multiple opportunities for drug repurposing: Confirmatory screen for control Hh wild type fibroblast cells (AID 1347121); further: nearly all actives have a fitted effect of over 70% in size; further: potency means the concentration at half of the fitted maximal effect
How it was run: as §2

[12] = qHTS of pediatric cancer cell lines to identify multiple opportunities for drug repurposing: Confirmatory screen for OHS-50 cells (AID 1347128);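 further: compound exposure lasted 48 h at 37 degrees C; nearly all actives have a fitted effect of over 55% in size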; further: potency means the concentration at half of the fitted maximal effect
How it was run: as §2

[13] = qHTS of pediatric cancer cell lines to identify multiple opportunities for drug repurposing: Confirmatory screen for BT-37 cells (AID 1347117); further: nearly all actives have a fitted effect of over 55% in size; further: potency means the concentration at half of the fitted maximal effect
How it was run: as §2

[14] = qHTS of pediatric cancer cell lines to identify multiple opportunities for drug repurposing: Confirmatory screen for Rh30 cells (AID 1347126); further: nearly all actives have a fitted effect of over 55% in size; further: potency means the concentration at half of the fitted maximal effect
How it was run: as §2

[15] = qHTS of pediatric cancer cell lines to identify multiple opportunities for drug repurposing: Confirmatory screen for Saos-2 cells (AID 1347127); further: potency means the concentration at half of the fitted maximal effect; nearly all actives have a fitted effect of over 60% in size
How it was run: as §2

[16] = qHTS of pediatric cancer cell lines to identify multiple opportunities for drug repurposing: Confirmatory screen for U-2 OS cells (AID 1347122); further: nearly all actives have a fitted effect of over 65% in size; further: potency means the concentration at half of the fitted maximal effect
How it was run: as §2

[17] = qHTS of pediatric cancer cell lines to identify multiple opportunities for drug repurposing: Confirmatory screen for RD cells (AID 1347124);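 further: cells exposed to compound for 48 h before viability readout; nearly all actives have a fitted effect of over 65% in size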; further: potency means the concentration at half of the fitted maximal effect
How it was run: as §2

Furin (Homo sapiens) = Furin (Homo sapiens) (UniProt P09958); test: Furin counterscreen qHTS for Zika virus inhibitors (AID 1347149); further: nearly all actives have a fitted effect of over 70% in size; further: potency means the concentration at half of the fitted maximal effect
Sequence of Furin (Homo sapiens) (P09958 whole entry, looked up): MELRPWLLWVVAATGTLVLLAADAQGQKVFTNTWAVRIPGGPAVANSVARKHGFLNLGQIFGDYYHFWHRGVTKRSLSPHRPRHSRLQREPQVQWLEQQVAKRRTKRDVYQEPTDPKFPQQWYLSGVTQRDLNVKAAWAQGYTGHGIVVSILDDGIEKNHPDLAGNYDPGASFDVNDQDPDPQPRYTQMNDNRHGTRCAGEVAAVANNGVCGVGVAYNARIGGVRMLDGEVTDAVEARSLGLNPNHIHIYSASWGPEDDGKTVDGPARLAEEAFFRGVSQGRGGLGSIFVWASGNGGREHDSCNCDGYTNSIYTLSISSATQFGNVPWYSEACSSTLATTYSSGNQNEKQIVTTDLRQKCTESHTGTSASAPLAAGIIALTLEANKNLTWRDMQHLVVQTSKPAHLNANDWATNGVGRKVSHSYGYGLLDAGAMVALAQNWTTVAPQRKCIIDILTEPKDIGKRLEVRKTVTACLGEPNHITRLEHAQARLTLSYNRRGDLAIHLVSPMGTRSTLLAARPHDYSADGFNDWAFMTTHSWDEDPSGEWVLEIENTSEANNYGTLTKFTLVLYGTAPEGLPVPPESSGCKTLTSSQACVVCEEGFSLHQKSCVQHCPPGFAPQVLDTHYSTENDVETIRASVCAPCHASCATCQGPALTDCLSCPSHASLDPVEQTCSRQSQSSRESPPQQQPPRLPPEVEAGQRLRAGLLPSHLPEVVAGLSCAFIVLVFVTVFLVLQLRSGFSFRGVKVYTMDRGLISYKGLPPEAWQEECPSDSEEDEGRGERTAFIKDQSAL
How it was run: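 Fluorogenic cleavage of BOC-RVRR-AMC (2 microM final, Km ~15 µM) was monitored (ex 340, em 450 nm) at 37C after 15 min RT preincubation of 5 nM furin with compounds in HEPES pH 7.0 buffer with CaCl2 and Triton X-100. Percent inhibition was fitted to a 4-parameter Hill curve.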

Measured: Potency

c1ccc(C2CC2)c(OCC2=NCCN2)c1
inactive: [1] | [2]

N#CC(C#N)=Cc1ccc(O)c(O)c1
active: [1] 56.2 µM

CC[C@@H](CO)NC(=O)[C@@H]1C=C2c3cccc4[nH]cc(c34)C[C@H]2N(C)C1
active: [1] 25.1 µM | [2] 23.8 µM

CC(C)CC(N(C)C)C1(c2ccc(Cl)cc2)CCC1 (centres undefined)
inactive: [3] | [4] | [5] | [7]
active: [6] 20.8 µM

Nc1ccncc1
inactive: [1] | [2] | [8]

Cc1ccc(S(=O)(=O)N[C@@H](CCCCN)C(=O)CCl)cc1
inactive: [2]
active: [1] 56.2 µM

N[C@@H](Cc1ccc(N(CCCl)CCCl)cc1)C(=O)O
inactive: [11] | [8]
active: [3] 23.3 µM | [4] 5.85 µM | [9] 20.8 µM | [10] 16.5 µM | [12] 26.1 µM | [7] 18.7 µM

O=c1[nH]c2ccccc2n1CCCN1CCC(n2c(=O)[nH]c3cc(Cl)ccc32)CC1
active: [3] 23.3 µM | [4] 16.5 µM | [9] 13.1 µM | [13] 8.27 µM | [10] 6.57 µM | [5] 16500 nM | [6] 9.27 µM | [14] 7.37 µM | [15] 10.4 µM | [12] 13.1 µM
inactive: [1] | [2] | [8]

C[C@@H]1[C@@H](CC(C[C@H]2O[C@@H]3O[C@]4(C)CC[C@@H]5[C@H](C)CC[C@@H]([C@H]2C)[C@@]35OO4)C[S+](=O)([O-])c2ccc(COC(=O)N(C)C)cc2)O[C@@H]2O[C@]3(C)CC[C@H]4[C@H](C)CC[C@@H]1[C@@]24OO3 (some centres undefined)
inactive: [8]
active: [3] 1.04 µM | [4] 0.928 µM | [9] 1.65 µM | [13] 0.233 µM | [10] 2.33 µM | [11] 13.1 µM | [5] 82.7 nM | [14] 4.65 µM | [12] 0.233 µM

O=P1(NCCCl)OCCCN1CCCl (centres undefined)
not listed: [1] | [2] | [15] | Furin (Homo sapiens)
inactive: all other assays above

Cc1sc2c(c1C)C(c1ccc(Cl)cc1)=N[C@@H](CC(=O)OC(C)(C)C)c1nnc(C)n1-2
inactive: [3] | [9] | [11] | [16] | [5] | [7]
active: [13] 1.31 µM

NCC(CC(=O)O)c1ccc(Cl)cc1 (centres undefined)
inactive: [1] | [2]

Cn1cc(C2=C(c3cn(C4CCN(Cc5ccccn5)CC4)c4ccccc34)C(=O)NC2=O)c2ccccc21
inactive: [11] | [16] | [12] | [7]

CCCN1CCC[C@@H]2Cc3[nH]ncc3C[C@H]21
inactive: [1] | [2] | [8]

C=C(C)[C@H]1Cc2c(ccc3c2O[C@@H]2COc4cc(OC)c(OC)cc4[C@@H]2C3=O)O1
inactive: [16] | [17] | [14] | [8]
active: [4] 0.293 µM | [13] 2.61 µM | [10] 0.0329 µM | [11] 0.117 µM | [12] 1.47 µM

O=c1oc2ccccc2c(O)c1C(CC(O)c1ccc(-c2ccc(Br)cc2)cc1)c1ccccc1 (centres undefined)
active: Furin (Homo sapiens) 26.4 µM

NCC(O)c1ccc(O)cc1 (centres undefined)
inactive: [1] | [2]

N[C@@H](Cc1ccc(Oc2cc(I)c(O)c(I)c2)c(I)c1)C(=O)O
active: Furin (Homo sapiens) 30.4 µM

C[C@@H]1[C@@H](C(=O)C[C@H]2O[C@@H]3O[C@]4(C)CC[C@@H]5[C@H](C)CC[C@@H]([C@H]2C)[C@@]35OO4)O[C@@H]2O[C@]3(C)CC[C@H]4[C@H](C)CC[C@@H]1[C@@]24OO3
active: [13] 1.65 µM | [5] 928 nM | [17] 0.737 µM | [14] 13.1 µM
inactive: [3] | [11] | [6]

c1ccc2c(c1)OCC(C1=NCCN1)O2 (centres undefined)
active: [1] 56.2 µM
inactive: [2] | [8]

Cc1cccc(C)c1NC(=O)CN1CCCC1=O
inactive: [1] | [2]

CNCC(O)c1ccc(O)cc1 (centres undefined)
inactive: [1] | [2] | [8]

NCC1(CC(=O)O)CCCCC1
inactive: [1] | [2] | [8]

CC(=O)[C@H]1CC[C@H]2[C@@H]3CC[C@H]4C[C@](C)(O)CC[C@]4(C)[C@H]3CC[C@]12C
inactive: [1] | [2]

C[C@@H]1O[C@@H](O[C@H]2C[C@@H](O)[C@]3(CO)[C@H]4[C@H](O)C[C@]5(C)[C@@H](C6=CC(=O)OC6)CC[C@]5(O)[C@@H]4CC[C@]3(O)C2)[C@H](O)[C@H](O)[C@H]1O
active: [3] 73.7 nM and 56.2 nM | [9] 0.261 µM | [13] 65.7 nM and 92.8 nM | [10] 104 nM and 117 nM | [16] 131 nM and 89.1 nM | [5] 46.5 nM and 39.8 nM | [17] 0.117 µM | [14] 0.165 µM | [15] 369 nM and 657 nM | [12] 0.0928 µM | [7] 132 nM and 79.4 nM
inactive: [1] | Furin (Homo sapiens) | [2] | [8]
